SNCA viab count – reduces viability of HEK-293 SNCA reporter cells; Potency, µM (highest dose often 57.1 µM), actives largely listed as cytotoxic; hit rate 0.12% among 150,000; HEK-293-SNCA-luc viability, GF-AFC fluorescence, 24 h; further: nearly all actives have a fitted effect of over 30% in size
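Cytotoxicity counterscreen: after 24 h compound treatment of genome-edited SNCA-luciferase HEK-293 cells, live-cell protease substrate GF-AFC read by fluorescence after 30 min; activity scaled between DMSO (0%) and medium-only (-100%), curves Hill-fitted.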
SNCA expr inh – reduces expression of the alpha-synuclein gene. Potency, µM (titrated, usually from 57.2 µM), hits mostly inhibitors. HEK-293 SNCA-luciferase knock-in, luminescence, 24 h. AID 1671194. hit rate 0.17% among 140,000; further: nearly all actives have a fitted effect of over 45% in size
KDM5B inh – KDM5B demethylase inhibition | Q9UGL1 | KDM5B demethylase, FDH-coupled NADH fluorescence (FDH is formaldehyde dehydrogenase) | Potency, µM (doses to about 57.7 µM), actives largely listed as inhibitors | hit rate 2.6% among 220,000; further: nearly all actives have a fitted effect of over 70% in size
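Here, H3K4me3 peptide (12.5 µM in substrate mix) is demethylated by KDM5BΔAP, 200 nM final, after 10 min compound exposure. Formaldehyde product is coupled through FDH (0.25 U/mL in mix) to NADH fluorescence; 30-min ΔRFU feeds dose-response curves.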
IP6K1 inhibitor – inhibitors of human IP6K1; IP6K1 kinase, ADP-Glo luminescence, 2 h; stronger effect = lower value; activity change, % (series mostly up to about 58 µM); Q92551; hit rate 0.81% among 140,000; in the data active means activity change below about -25%
Target sequence (Q92551 whole entry, looked up): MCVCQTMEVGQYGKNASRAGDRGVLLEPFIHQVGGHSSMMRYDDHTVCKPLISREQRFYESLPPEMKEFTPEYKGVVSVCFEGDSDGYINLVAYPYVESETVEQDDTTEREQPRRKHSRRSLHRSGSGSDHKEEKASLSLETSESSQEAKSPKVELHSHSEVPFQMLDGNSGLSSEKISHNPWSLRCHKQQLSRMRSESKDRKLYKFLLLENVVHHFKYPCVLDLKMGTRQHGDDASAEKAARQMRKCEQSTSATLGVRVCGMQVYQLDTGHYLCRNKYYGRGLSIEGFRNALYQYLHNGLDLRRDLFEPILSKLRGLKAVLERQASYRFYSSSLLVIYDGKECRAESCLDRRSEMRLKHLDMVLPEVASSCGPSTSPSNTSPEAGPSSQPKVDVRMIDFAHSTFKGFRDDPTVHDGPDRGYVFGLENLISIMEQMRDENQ
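ADP-Glo luminescence measures ADP made by human IP6K1 during a 2 h RT reaction with ATP/IP6 (mix at 1.3 mM/130 uM); top library doses 57.5 and 19.1 uM final.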
IP6K1 inh cnf – confirmation of human IP6K1 inhibitors. shares compounds with IP6K1 inhibitor. recombinant IP6K1 kinase, ADP-Glo luminescence, 2 h. Potency, µM (series often up to 49 µM), hits mostly inhibitors. hit rate 13% among 1,200; further: nearly all actives have a fitted effect of over 65% in size
Each line names hits and unclear results; the compound was inactive in the other large screens (follow-up assays come after a bar, where shown). A selection: hits, their analogues and other compounds. The true share with any hit is near 2.9%. Unless noted, the call rests on the fitted dose curve; in most records, active means well fitted curve in the direction sought with a large enough effect; inconclusive means small, poorly fitted or top-dose-only effect, or another doubt; inactive means no such curve, though single readings can be large; an effect the other way counts as inactive or inconclusive.

COc1cccc(-c2ccc3c(N)c(C(=O)Nc4ccccc4C)sc3n2)c1	SNCA viab count inconclusive, SNCA expr inh inconclusive, KDM5B inh inconclusive, IP6K1 inhibitor -26 | IP6K1 inh cnf inactive
CCOc1ccc2oc(=O)cc(CN3CCN(C(=O)c4cccc(Cl)c4)CC3)c2c1	SNCA expr inh inconclusive, KDM5B inh inconclusive, IP6K1 inhibitor -29 | IP6K1 inh cnf inactive
COc1ccc(NC(=O)CN2CCN(S(=O)(=O)c3ccc(Br)cc3)CC2)cc1	IP6K1 inhibitor -29.5 | IP6K1 inh cnf inactive
COc1ccc(NC(=O)c2cc(-c3ccc[nH]3)n[nH]2)cc1F	none | IP6K1 inh cnf inconclusive
O=C(Nc1cc(Cl)ccc1Cl)c1cc(S(=O)(=O)N2CCCc3ccccc32)ccc1F	IP6K1 inhibitor -30.1 | IP6K1 inh cnf inactive
COc1ccc(-c2cc(C(=O)NCC3CC3)c3cnn(C)c3n2)cc1	none (no result: KDM5B inh)
COc1cc(OC)c(OC)cc1CN1CCC(O)(CN2CCCC2)CC1	none
CCN(Cc1ccncc1)C(=O)CCC[C@@H]1[C@H]2CCCN3CCC[C@@H](CN1C(C)=O)[C@@H]23	KDM5B inh inconclusive
COCC(=O)NC1CCC12CCN(S(=O)(=O)c1ccc(C#N)cc1)CC2 (centres undefined)	none
Brc1c(Br)c(Br)c2n[nH]nc2c1Br	none (no result: KDM5B inh, IP6K1 inhibitor) | IP6K1 inh cnf 0.731µM
CC1CCCC(NC(=O)c2cc(-c3ccccc3)nc3ccccc23)C1C (centres undefined)	none (no result: SNCA viab count, SNCA expr inh, IP6K1 inhibitor)
O=C(Nc1ccc(N2CCC(N3CCCCC3)CC2)c(C(=O)O)c1)c1ccccc1	KDM5B inh inconclusive, IP6K1 inhibitor -37 | IP6K1 inh cnf inconclusive
CNC(=O)c1cc(-c2ccc(C)cc2)cc2c1OCCN2Cc1cccnc1	KDM5B inh inconclusive, IP6K1 inhibitor -29 | IP6K1 inh cnf inconclusive
COc1ccccc1-c1cc(-c2ccccc2OC)c2onc(C)c2n1	KDM5B inh inconclusive
O=C(Nc1cccnc1)c1ccnc(-c2nnc3ccc(Nc4ccccc4)nn23)c1	KDM5B inh inconclusive, IP6K1 inhibitor -56 | IP6K1 inh cnf inconclusive
COC(=O)CSc1nc2c(cnn2-c2ccc(F)cc2)c(=O)[nH]1	IP6K1 inhibitor -32 | IP6K1 inh cnf inconclusive
N[C@H]1CCN2C(=O)c3cc(-c4ccc5c(c4)OCO5)ccc3NC(=O)[C@H]12	KDM5B inh inconclusive, IP6K1 inhibitor -30.2 | IP6K1 inh cnf inactive
O=C1NC2(CCCN(Cc3ccsc3)C2)COc2ccccc21 (centres undefined)	KDM5B inh inconclusive
COc1ccc(S(=O)(=O)NC[C@@H]2C=C(C)[C@H](CC(=O)N3CCN(C)CC3)C[C@H]2C(C)C)cc1	none
Cc1cc(NCCN(C)C)n2nc(C)c(-c3ccccc3)c2n1	none (no result: SNCA viab count, SNCA expr inh, IP6K1 inhibitor)
COc1ccc(-c2nc3c(c(=O)[nH]2)CCN(C(=O)Cc2ccsc2)C3)cc1	SNCA viab count inconclusive, KDM5B inh inconclusive
COc1ccc(Br)cc1[C@@H]1Nc2ccc(C(=O)O)cc2[C@@H]2C=CC[C@@H]21	KDM5B inh inconclusive, IP6K1 inhibitor -40.2 | IP6K1 inh cnf inconclusive
CSc1ccc(C(C)NC(=O)c2ccc(F)cc2)cc1 (centres undefined)	none (no result: SNCA viab count, SNCA expr inh, IP6K1 inhibitor)
COc1ccccc1NC(=O)c1cc(S(=O)(=O)N2CCN(c3ccccc3Cl)CC2)ccc1F	none
Cc1ccc(F)c(C(=O)N[C@H](Cc2ccccc2)C2CC(O)C2)c1Cl (some centres undefined)	IP6K1 inhibitor -34 | IP6K1 inh cnf inactive
Cc1cc(F)c(C(=O)Nc2cccc(-c3nncn3C(C)C)n2)cc1-n1cnc(C2CC2)c1	SNCA viab count inconclusive, IP6K1 inhibitor -35 (no result: SNCA expr inh, KDM5B inh) | IP6K1 inh cnf inconclusive
CCOc1cc(-c2noc(-c3nnn4c3COC(c3ccc(Cl)cc3)C4)n2)ccc1OC (centres undefined)	KDM5B inh inconclusive
CCOC(=O)c1cccc(NC(=O)N2Cc3ccccc3Oc3ncccc32)c1	SNCA viab count inconclusive, KDM5B inh inconclusive, IP6K1 inhibitor -33 | IP6K1 inh cnf inactive
Cc1cc(C(=O)NC2CC(c3nnc(CN(C)C)n3C)C2)c2c(C)noc2n1 (centres undefined)	IP6K1 inhibitor -29 | IP6K1 inh cnf inactive
Cc1cccc(Nc2c3c(nc4nncn24)CCC3)c1C	IP6K1 inhibitor -27 | IP6K1 inh cnf inactive
COC(=O)[C@@H]1Cc2c([nH]c3ccccc23)[C@H]2C[C@@H](NCc3cccnc3)C[C@@H](c3ccc(F)cc3)N21	KDM5B inh inconclusive

Assay outcomes deposited in PubChem by National Center for Advancing Translational Sciences (NCATS).
